The text below walks through data of the supplement of paper PMC10037445.

In test [1] the test system is RAW-Dual. The test is described as follows: NF-kB SEAP reporter activity, fold change vs agonist alone; higher = enhanced NF-kB activity. Put shortly:
(§1)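 RAW-Dual macrophages (50,000 cells/well in DMEM, 384-well plates) received 50 nL of library stock by pin tool, then a PRR agonist 1 h later, and were kept at 37 °C, 5% CO2. After 20 hours, supernatant was read for IRF by QuantiLuc luminescence and for NF-κB by QuantiBlue absorbance at 620 nm. Reporter activity is fold change over agonist-alone wells. Cytotoxic wells had IncuCyte confluency below 70% of agonist controls in both mask sets.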

Test [2] relates to RAW-Dual. The test is described as follows: NF-kB SEAP reporter activity, fold change vs agonist alone; cytotoxicity flag (confluency mask): cytotoxic (confluency <70% of control); higher = enhanced NF-kB activity. Put shortly: as §1
Test [3] relates to RAW-Dual. The test is described as follows: NF-kB SEAP reporter activity, fold change vs agonist alone; cytotoxicity flag (confluency mask): not cytotoxic; higher = enhanced NF-kB activity. Put shortly: as §1
The mark [4] stands for this setting: library stock concentration (final ~1000-fold dilution): 10 mM, cytotoxicity flag (confluency mask): cytotoxic (confluency <70% of control), agonist: Imiquimod (TLR7) […].
Where [5] appears, read: library stock concentration (final ~1000-fold dilution): 10 mM, cytotoxicity flag (confluency mask): cytotoxic (confluency <70% of control), agonist: MPLA (TLR4) […].
Setting [6] is: agonist: ODN 1826 (TLR9) 0.5 ug/mL.
The mark [7] stands for this setting: agonist: Pam2CSK4 (TLR2/6) 0.1 ug/mL.
Where [8] appears, read: agonist: Pam3CSK4 (TLR2/1) 0.1 ug/mL.
The mark [9] stands for this setting: library stock concentration (final ~1000-fold dilution): 10 mM, cytotoxicity flag (confluency mask): not cytotoxic, agonist: Imiquimod (TLR7) […].
[10] abbreviates: library stock concentration (final ~1000-fold dilution): 10 mM, cytotoxicity flag (confluency mask): not cytotoxic, agonist: MPLA (TLR4) […].

Structures are written as SMILES. In all, about 2,900 compounds were measured (“NF-kB SEAP reporter activity, fold change vs agonist alone”: median about 0.99, highest 2% from about 2.6 on). Shown is part of a subset that was picked to be rich in the highest values.

For the molecule `COC(=O)CC(O)(CCCC(C)(C)O)C(=O)OC1C(OC)=CC23CCCN2CCc2cc4c(cc2C13)OCO4` (configuration not stated), the “NF-kB SEAP reporter activity” value worked out at 0.141 in the test on RAW-Dual [1] (setting [4]) and 0.255 with RAW-Dual [1] (setting [5]).

With `COC(=O)CC(O)(CCCC(C)(C)O)C(=O)OC1C(OC)=CC23CCCN2CCc2cc4c(cc2C13)OCO4` (configuration not stated) (library stock concentration (final ~1000-fold dilution): 10 mM), the “NF-kB SEAP reporter activity” value in the test on RAW-Dual [2] (agonist: LPS (TLR4) 0.1 ug/mL) was 0.397; in the test with RAW-Dual [2] (setting [6]) it was 0.169; in the test on RAW-Dual [2] (setting [7]), 0.0771; with RAW-Dual [2] (setting [8]), 0.133.

Consider `Cc1ccc(C(=O)N(CCCN)C(c2oc3cc(Cl)ccc3c(=O)c2Cc2ccccc2)C(C)C)cc1.Cl` (configuration not stated) (library stock concentration (final ~1000-fold dilution): 10 mM), for which the “NF-kB SEAP reporter activity” value with RAW-Dual [3] (agonist: LPS (TLR4) 0.1 ug/mL) stood at 0.189; in the test with RAW-Dual [3] (setting [6]) it was 0.953; in the test with RAW-Dual [3] (setting [7]) it was 0.344; with RAW-Dual [3] (setting [8]) it was 0.73.

For `Cc1ccc(C(=O)N(CCCN)C(c2oc3cc(Cl)ccc3c(=O)c2Cc2ccccc2)C(C)C)cc1.Cl` (configuration not stated), the “NF-kB SEAP reporter activity” value was 0.905 with RAW-Dual [1] (setting [9]) and 1.03 with RAW-Dual [1] (setting [10]).

Turning to `Oc1cc(CNC(=S)/C=C/c2cc(O)c(O)c(Br)c2)cc(O)c1O` (library stock concentration (final ~1000-fold dilution): 10 mM), the “NF-kB SEAP reporter activity” value in the test with RAW-Dual [3] (agonist: LPS (TLR4) 0.1 ug/mL) worked out at 3.51; with RAW-Dual [3] (setting [6]), 2.77; in the test with RAW-Dual [3] (setting [7]), 1.67; in the test on RAW-Dual [3] (setting [8]), 0.821.

For the molecule `Oc1cc(CNC(=S)/C=C/c2cc(O)c(O)c(Br)c2)cc(O)c1O`, the “NF-kB SEAP reporter activity” value was 1.78 in the test on RAW-Dual [1] (setting [9]) and 2.29 with RAW-Dual [1] (setting [10]).

Regarding `Cc1cc2c(F)c(Oc3ncnn4cc(OCC(C)OC(=O)C(C)N)c(C)c34)ccc2[nH]1` (configuration not stated), the results for the “NF-kB SEAP reporter activity” value in the test with RAW-Dual [1] (setting [4]) and in the test with RAW-Dual [1] (setting [5]) were 1.98 and 1.72, respectively.

In the case of `Cc1cc2c(F)c(Oc3ncnn4cc(OCC(C)OC(=O)C(C)N)c(C)c34)ccc2[nH]1` (configuration not stated) (library stock concentration (final ~1000-fold dilution): 10 mM), the “NF-kB SEAP reporter activity” value in the test with RAW-Dual [2] (agonist: LPS (TLR4) 0.1 ug/mL) was found to be 1.52; with RAW-Dual [2] (setting [6]), 0.94; in the test on RAW-Dual [2] (setting [7]) it was 0.759; in the test on RAW-Dual [2] (setting [8]), 1.13.

Turning to `Nc1ccn(CC(CO)OCP(=O)(O)O)c(=O)n1` (configuration not stated) (library stock concentration (final ~1000-fold dilution): 10 mM water), the “NF-kB SEAP reporter activity” value in the test on RAW-Dual [3] (agonist: LPS (TLR4) 0.1 ug/mL) was determined as 1.2; with RAW-Dual [3] (setting [6]), 1.23; in the test with RAW-Dual [3] (setting [7]) it was 1.32; in the test with RAW-Dual [3] (setting [8]), 1.29.

`Nc1ccn(CC(CO)OCP(=O)(O)O)c(=O)n1` (configuration not stated): the “NF-kB SEAP reporter activity” value worked out at 0.956 with RAW-Dual [1] (library stock concentration (final ~1000-fold dilution): 10 mM water, cytotoxicity flag (confluency mask): not cytotoxic, agonist: Imiquimod (TLR7) […]) and 1.04 with RAW-Dual [1] (library stock concentration (final ~1000-fold dilution): 10 mM water, cytotoxicity flag (confluency mask): not cytotoxic, agonist: MPLA (TLR4) […]).

With `O=C(c1cn(Cc2cncn2Cc2ccc(Br)cc2)cc1-c1cccc2ccccc12)N1CCOCC1`, the “NF-kB SEAP reporter activity” value was 1.35 with RAW-Dual [1] (setting [9]) and 1.46 with RAW-Dual [1] (setting [10]).

On to `O=C(c1cn(Cc2cncn2Cc2ccc(Br)cc2)cc1-c1cccc2ccccc12)N1CCOCC1` (library stock concentration (final ~1000-fold dilution): 10 mM), for which the “NF-kB SEAP reporter activity” value in the test on RAW-Dual [3] (agonist: LPS (TLR4) 0.1 ug/mL) came out at 2.82; in the test on RAW-Dual [3] (setting [6]), 1.54; in the test with RAW-Dual [3] (setting [7]), 0.96; in the test on RAW-Dual [3] (setting [8]), 1.16.

In the case of `O=C1NC(=O)C(c2cn3c4c(cccc24)CCC3)C1c1c[nH]c2ccccc12` (configuration not stated) (library stock concentration (final ~1000-fold dilution): 10 mM), the “NF-kB SEAP reporter activity” value in the test on RAW-Dual [3] (agonist: LPS (TLR4) 0.1 ug/mL) amounted to 3.41; in the test with RAW-Dual [3] (setting [6]), 2.7; in the test with RAW-Dual [3] (setting [7]) it was 1.49; in the test with RAW-Dual [3] (setting [8]), 1.4.

`O=C1NC(=O)C(c2cn3c4c(cccc24)CCC3)C1c1c[nH]c2ccccc12` (configuration not stated): the “NF-kB SEAP reporter activity” value in the test on RAW-Dual [1] (setting [9]) was 2.44; in the test with RAW-Dual [1] (setting [10]) it was 1.84.

For `Cl.Clc1cccc(-c2nnnn2Cc2cccnc2)c1Cl` (library stock concentration (final ~1000-fold dilution): 10 mM), the “NF-kB SEAP reporter activity” value came out at 1.07 in the test on RAW-Dual [3] (agonist: LPS (TLR4) 0.1 ug/mL), 0.95 with RAW-Dual [3] (setting [6]), 1.04 in the test with RAW-Dual [3] (setting [7]) and 0.958 in the test with RAW-Dual [3] (setting [8]).

For the molecule `Cl.Clc1cccc(-c2nnnn2Cc2cccnc2)c1Cl`, the “NF-kB SEAP reporter activity” value in the test with RAW-Dual [1] (setting [9]) came out at 1; with RAW-Dual [1] (setting [10]), 1.06.

Regarding `CC1COC2Cn3cc(C(=O)NCc4ccc(F)cc4F)c(=O)c(O)c3C(=O)N12` (configuration not stated) (library stock concentration (final ~1000-fold dilution): 10 mM), the “NF-kB SEAP reporter activity” value with RAW-Dual [3] (agonist: LPS (TLR4) 0.1 ug/mL) was 1.38; with RAW-Dual [3] (setting [6]), 1.03; in the test on RAW-Dual [3] (setting [7]), 0.808; with RAW-Dual [3] (setting [8]), 0.866.

For the molecule `CC1COC2Cn3cc(C(=O)NCc4ccc(F)cc4F)c(=O)c(O)c3C(=O)N12` (configuration not stated), the “NF-kB SEAP reporter activity” value amounted to 0.969 with RAW-Dual [1] (setting [9]) and 1.11 in the test with RAW-Dual [1] (setting [10]).

For `CCC(=O)Nc1cccc(Oc2nc(Nc3ccc(N4CCN(C)CC4)cc3OC)ncc2Cl)c1`, the figures for the “NF-kB SEAP reporter activity” value in the test with RAW-Dual [1] (setting [4]) and in the test on RAW-Dual [1] (setting [5]) were 1.1 and 1.7, respectively.

On to `COc1cc(OC2CCN(C)CC2)ccc1Nc1ncc2c(n1)n(C1CCCC1)c(=O)n2C` (library stock concentration (final ~1000-fold dilution): 10 mM), for which the “NF-kB SEAP reporter activity” value in the test on RAW-Dual [3] (agonist: LPS (TLR4) 0.1 ug/mL) is 1.17; in the test with RAW-Dual [3] (setting [6]), 0.955; in the test on RAW-Dual [3] (setting [7]), 0.964; with RAW-Dual [3] (setting [8]), 1.16.

In the case of `CCC1C(=O)N(C)c2cnc(Nc3ccc(C(=O)NC4CCC(N5CCN(CC6CC6)CC5)CC4)cc3OC)nc2N1C(C)C` (configuration not stated), the “NF-kB SEAP reporter activity” value stood at 0.55 with RAW-Dual [1] (setting [9]) and 0.684 in the test on RAW-Dual [1] (setting [10]).

With `COc1cc(C(=O)NC2CCN(C)CC2)ccc1Nc1ncc2c(n1)N(C1CCCC1)CC(F)(F)C(=O)N2C` (library stock concentration (final ~1000-fold dilution): 10 mM), the “NF-kB SEAP reporter activity” value with RAW-Dual [2] (agonist: LPS (TLR4) 0.1 ug/mL) came to 5.16; in the test with RAW-Dual [2] (setting [6]) it was 0.745; in the test with RAW-Dual [2] (setting [7]), 1.3; with RAW-Dual [2] (setting [8]) it was 3.04.

On to `Cc1cc(Nc2ncc3c(n2)N(C)C(=O)N(c2cc(NC(=O)c4cccc(C(F)(F)F)c4)ccc2C)C3)n(C)n1`, for which the “NF-kB SEAP reporter activity” value in the test with RAW-Dual [1] (setting [4]) is 0.128; in the test with RAW-Dual [1] (setting [5]), 0.265.

In the case of `COc1cc(C(=O)NC2CCN(C)CC2)ccc1Nc1ncc2c(n1)N(C1CCCC1)CC(F)(F)C(=O)N2C`, the “NF-kB SEAP reporter activity” value worked out at 1.71 in the test on RAW-Dual [1] (setting [4]) and 2.85 in the test with RAW-Dual [1] (setting [5]).

On to `COc1cc(OC2CCN(C)CC2)ccc1Nc1ncc2c(n1)n(C1CCCC1)c(=O)n2C`, for which the figures for the “NF-kB SEAP reporter activity” value in the test with RAW-Dual [1] (setting [9]) and with RAW-Dual [1] (setting [10]) were 1.11 and 0.875, respectively.
